Source: PubChem BioAssay (NCATS)
Several values for one entry are separate records, joined by “and”; a condition that tells them apart may be missing. Equal values may be shown once. Inconclusive results are not listed. Activity calls are given as the source filed them. Calls follow the shape of the dose curve; as a rule, active = well fitted curve in the direction sought with a large enough effect; inconclusive = small, poorly fitted or top-dose-only effect, or another doubt; inactive = no such curve, though single readings can be large or run the other way.

Assay: qHTS Assay for Identifying Gametocytocidal Compounds (AID 743244);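 also: actives lower the fluorescent signal which means gametocytes are killed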
Settings: P. falciparum 3D7 stage III-V gametocytes, alamarBlue, 72 h; max response: hits give low values
Summary of the method: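 Late gametocytes (III–V), P. falciparum 3D7; 72 h drug, then 24 h alamarBlue; resazurin reduction read by fluorescence.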
% is scaled to controls: 0 for no effect and ±100 for the full control effect.

| SMILES | max response |
| --- | --- |
| O=P(O)(O)C(O)(Cc1cnc2ccccn12)P(=O)(O)O | -4.82% (inactive) |
| CN(C(=O)CO)c1c(I)c(C(=O)NCC(O)CO)c(I)c(C(=O)NCC(O)CO)c1I (stereo not drawn) | -2.64% (inactive) |
| Nc1c(CC(=O)O)cccc1C(=O)c1ccccc1 | -9.51% (inactive) and 6.92% (inactive) |
| Nc1ncnc(Nc2ccc(Cl)cc2)n1 | -12% (inactive) |
| CC(C)(S)C(=O)N[C@@H](CS)C(=O)O | -15.4% (inactive) and 8.89% (inactive) |
| CCC[C@@]1(CCc2ccccc2)CC(O)=C([C@H](CC)c2cccc(NS(=O)(=O)c3ccc(C(F)(F)F)cn3)c2)C(=O)O1 | 14.3% (inactive) |
| CCCCCCCCCCCCCCCCCC(=O)OCCO | -0.219% (inactive) |
| CC1(C)C2CC[C@]3(C)[C@H](C(=O)C=C4[C@@H]5C[C@@](C)(C(=O)O)CC[C@]5(C)CC[C@]43C)[C@@]2(C)CC[C@@H]1O[C@H]1O[C@H](C(=O)O)[C@@H](O)[C@H](O)[C@H]1O[C@@H]1O[C@H](C(=O)O)[C@@H](O)[C@H](O)[C@H]1O (stereo partly drawn) | -0.804% (inactive) |
